Hits are enriched below; roughly 6.2% of the tested compounds scored in any of these assays.
HCMV inh: blocks human cytomegalovirus replication; HFF cells, HCMV-luciferase reporter, 72 h; active compounds read low; activity change, negative = inhibition, % at 57.5 µM; hit rate 4.5% among 410,000; AID 1259415; in the data active = activity change below about -60%; inconclusive = no clear call, values can overlap the other calls; inactive = above about -39%
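Two-dose cell screen: HFF monolayers treated with compounds and infected with luciferase-expressing HCMV at 1 PFU/cell, 72 h at 37C, then lysed for luciferase measurement.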
LASV entry inh: Lassa virus entry inhibition; AID 540256; hit rate 1.2% among 300,000; Lassa virus pseudotype entry inhibition, cell reporter; Potency, µM (highest dose often 37.9 µM), most hits filed as inhibitors; calls by dose curve; tested in HEK293 cells; also: nearly all actives have a fitted effect of over 50% in size
FMDV antiviral: blocks foot and mouth disease virus | FMDV antiviral cell-based qHTS | Potency, µM (highest dose often 57.9 µM), actives largely listed as inhibitors | hit rate 1.2% among 410,000 | AID 1159524; calls by dose curve; tested in HEK293T cells; also: read-out not given here; nearly all actives have a fitted effect of over 45% in size
MARV entry inh: Marburg virus entry inhibition; hit rate 1.8% among 300,000; AID 540276; Potency, µM (doses to about 37.8 µM), hits mostly inhibitors; Marburg virus pseudotyped entry inhibition, cell reporter; calls by dose curve; tested in HEK293 cells
A number is an active result; 0 = inactive; ? = inconclusive; - = no result shown; + = active, no number; ! = a repeat was not active.

SMILES | HCMV inh | LASV entry inh | FMDV antiviral | MARV entry inh
C[n+]1c(/C=C/c2ccc3c(c2)OCO3)ccc2ccccc21 | -65.5 | 0 | 0 | ?
COCCn1c(SCC(=O)Nc2ccc(Cl)c(S(=O)(=O)N(C)C)c2)nc2ccccc21 | 0 | 0 | 28µM | ?
O=C(Nc1cc([N+](=O)[O-])ccc1Cl)C(Sc1ccccc1)c1ccccc1 (stereo not given) | ? | 0 | ? | ?
Cc1ccc(-c2nnc(-c3ccccc3)o2)cc1 | 0 | 10µM | 0 | 16µM
C[C@H](O)[C@@H]1C(=O)N2CCc3c([nH]c4ccccc34)[C@@H]2C[C@@H]1N(C)C(=O)Nc1ccc(Br)cc1 | 0 | - | - | -
CCn1cc(C(=O)NCc2ccccc2OC)c(=O)c2cc(S(=O)(=O)N3CCCCC3)ccc21 | -77 | 0 | 0 | ?
CN1OC[C@@H]2CN(S(=O)(=O)c3cccc(C(F)(F)F)c3)[C@H](c3ccc(N4CCCCC4)cc3)C[C@@H]21 | 0 | - | 0 | -
Cn1cc(/C=C2\SC(=S)N(NC(=O)c3ccccc3Cl)C2=O)c2ccccc21 | 0 | 0 | 0 | 0
Cn1ncc2c(Nc3ccc(-c4ccccc4)cc3)ncnc21 | ? | 3.7µM | - | 2.9µM
CC(C)C(=O)NCCc1nc(-c2ccccc2Cl)no1 | -60.0 | - | 0 | -
COc1cccc(C(C)(O)c2nc(-c3cnc4ccccc4c3)cs2)c1 (stereo not given) | -62 | - | ? | -
COc1cccc(Nc2nc(N)c([N+](=O)[O-])c(N3CCOCC3)n2)c1 | 0 | - | ? | -
CC(=O)NC(Cc1ccc(N(CCCl)CCCl)cc1)C(=O)O (stereo not given) | 0 | 0 | - | ?
COc1ccc(S[C@]2(c3nc(C)no3)CC(=O)N[C@@H]2c2ccc(OC)cc2)cc1 | 0 | - | - | -
CCOC(=O)N1CCN(C(=O)N2CCOCC2)CC1 | 0 | 0 | 0 | 0
CCOC(=O)C1=C(O)c2ccccc2C(=O)/C1=C\c1ccc(C)cc1 | - | ? | 28µM | ?
O=C(Nc1cc(F)ccc1F)c1ccc(CN2CC(=O)N3CCCCC3C2=O)cc1 (stereo not given) | 0 | 0 | 0 | -
CN1C(=O)C(C(Nc2ccccc2)c2ccc(F)cc2)c2ccccc21 (stereo not given) | 0 | - | - | -
CCN(C(=O)COc1cc(=O)n(C)c2ccccc12)c1cccc(C(F)(F)F)c1 | 0 | 0 | 0 | ?
COc1ccc(F)cc1C(=O)C1CCCN(Cc2cn(C)c3ccccc23)C1 (stereo not given) | 0 | ? | 0 | 15µM
S=C(NCc1ccco1)N1CCN(c2nc(-c3ccc(Cl)cc3)cs2)CC1 | -74 | ? | ? | ?
COc1cccc(-c2cnc3c(NC(C)=O)cc(-c4ccc(C(=O)N5CCOCC5)cc4)cn23)c1 | 0 | - | 0 | -
COc1ccc(CN(C)Cc2nc3scc(-c4ccccc4)c3c(=O)[nH]2)cc1OC | -60 | 0 | ? | ?
COc1ccc(C)cc1NC(=O)CSc1nc(=O)n(Cc2cccnc2)c2c1CCC2 | 0 | 0 | 0 | -
CCC(=O)N1CCN(c2ccc(NC(=O)c3ccc([N+](=O)[O-])o3)cc2Cl)CC1 | -96 | ? | ? | ?
SMILES | HCMV inh | LASV entry inh | FMDV antiviral | MARV entry inh
CC(=O)Nc1ccc(C(=O)Nc2ccc3c(c2)N(C2CCCC2)C(=O)c2ccccc2S3)cc1 | -83.2 | 6.31µM | ? | -
Cc1ccc(N(CC(O)Cn2c3ccccc3c3ccccc32)S(C)(=O)=O)cc1 (stereo not given) | 0 | 0 | - | ?
Cc1nc2ncnn2c(N2CCN(S(=O)(=O)c3ccc(Br)cc3)CC2)c1C | 0 | 0 | ? | 0
COc1ccccc1N1CCN(C(c2ccc(Cl)cc2)c2nnnn2C(C)(C)C)CC1 (stereo not given) | -65.8 | ? | ? | ?
O=C(NCc1ccco1)C1CCN(C(=O)c2cc3sccc3n2Cc2ccc(F)cc2)CC1 | 0 | 10.3µM | - | 0
Cc1ccc(NC(=S)NCc2ccc(S(N)(=O)=O)cc2)cc1Cl | -81 | 0 | 0 | 0
O=C(NCc1ccccn1)C1CCN(C(=O)c2cc3sccc3n2Cc2ccc(F)cc2)CC1 | - | - | 0 | -
CCOc1ccccc1C1CC(=O)Nc2cc3c(cc21)OCCO3 (stereo not given) | -99 | ? | 18µM | 8.2µM
CCOc1cc(NS(=O)(=O)c2ccc(OC)cc2)c(OCC)cc1NC(=O)c1ccco1 | -96.7 | 0 | 0 | ?
N#Cc1ccc(OCC(O)CS(=O)(=O)c2ccc(F)cc2)cc1 (stereo not given) | ? | 0 | 0 | 0
N/C(Cc1ccc(Cl)cc1)=N\OC(=O)Cc1ccc([N+](=O)[O-])cc1 | 0 | ? | 0 | 0
COc1ccc(C(=O)N2CCc3c([nH]c4ccccc34)C2C(F)(F)F)cc1 (stereo not given) | -60 | - | 0 | -
COc1cccc2oc3cc(C#CC4(O)CCCCC4)ccc3c(=O)c12 | 0 | - | 0 | -
COc1ccc(C)cc1NC(=O)CSc1ccc(-c2ccccn2)nn1 | -93 | ? | ? | ?
COc1ccc(Cl)cc1NC(=O)C(OC)c1ccccc1 (stereo not given) | 0 | 0 | 0 | ?
COc1ccc(/C=C2/CSC/C(=C/c3ccc(OC)c(OC)c3)C2=O)cc1OC | -101 | 3.2µM | 3.5µM | 3.5µM
Cc1c(N=C2C=CC(=O)c3ccccc32)c(=O)n(-c2ccccc2)n1C | 0 | 0 | 35µM | ?
CCCCc1n[nH]c2c1C(=O)CC(C)(C)C2 | -85 | 0 | 0 | 0
COc1cccc(N2CCN(C(=O)CC(C)(C)CC3=NS(=O)(=O)c4ccccc4N3)CC2)c1 | -71.6 | ? | ? | 0
O=[N+]([O-])c1ccc(-c2nc(Nc3ccc(O)cc3)c3ccccc3n2)cc1 | 0 | - | 0 | -
O=C(CCc1ccccc1)N1CCc2c([nH]c3ccccc23)C1c1ccc(F)cc1 (stereo not given) | -90 | ? | 0 | -
COC(=O)C1=C(C)N(Cc2ccccc2)C(=O)NC1c1ccco1 (stereo not given) | - | - | - | 0
COc1cccc(C(C)(O)c2nc(-c3cncnc3)cs2)c1 (stereo not given) | 0 | - | 0 | -
COCCCN(C(C)=O)c1nc(-c2ccc(OC)cc2)cs1 | 0 | 10µM | 0 | ?
CSc1ccc(CN(C)C(=O)c2cccc(S(=O)(=O)N3CCN(Cc4ccccc4)CC3)c2)cc1 | ? | 0 | 15.8µM | ?
SMILES | HCMV inh | LASV entry inh | FMDV antiviral | MARV entry inh
COc1ccc(Cl)cc1N1C(=O)/C(=C/c2sccc2C)N=C1SCC(=O)NC1CC1 | 0 | ? | 0 | 10µM
COc1cccc(C2C3=C(N=c4s/c(=C\c5ccc(O)cc5)c(=O)n42)c2ccccc2CC3)c1OC (stereo not given) | 0 | 0 | 0 | 0
COc1ccc(CNCC(O)COc2ccc(C(C)(C)c3ccccc3)cc2)cc1 (stereo not given) | ? | ? | 0 | ?
CCOC1=C2[C@@H](CN(S(=O)(=O)c3ccc(C)cc3)[C@H]2c2ccccc2)[C@H]2C(=O)N(Cc3ccccc3)C(=O)[C@H]2C1 | 0 | - | 0 | -
CC1(C)CC(=O)C2=C(C1)NC(Nc1nc3ccccc3o1)=NC2c1ccccn1 (stereo not given) | ? | 0 | ? | ?
COC(=O)N[C@@H](c1ccco1)C(C(C)=O)C(=O)OC (stereo not given in full) | - | ? | - | 0
CCOC(=S)SCC(=O)Nc1ncc(C)s1 | 0 | 0 | 25µM | ?
Oc1cccc2ccc(/C=C/c3c(F)cccc3Cl)nc12 | 0 | 18µM | 0 | ?
C[C@@]12CC[C@@H]3c4ccc(O)cc4C[C@H](CCCCCCCCCS(=O)CCCC(F)(F)C(F)(F)F)[C@H]3[C@@H]1CC[C@@H]2O (stereo not given in full) | - | - | 0 | -
COc1ccccc1NC(=O)C1=C(C)N(c2ccccc2)C(=S)NC1c1cccc(C(F)(F)F)c1 (stereo not given) | -96 | ? | 0 | ?
Cc1cc(N)c2ccccc2[n+]1CCCCCCCCCCCCCC[n+]1c(C)cc(N)c2ccccc21 | - | - | - | 8.9µM
O=C(/C=C/c1ccccc1)Nc1nc(-c2ccncc2)cs1 | -63 | ? | 13µM | ?
CCOC(=O)N1CCN(C(=O)COc2cccc3c2CCN(Cc2ccc(F)cc2)C3=O)CC1 | -66.7 | 0 | 14.1µM | ?
COc1cc(C)c(NC(=O)CN(C)C)cc1Nc1nc(Nc2cccc(F)c2C(N)=O)c2cc[nH]c2n1 | - | 2.5µM | - | -
